Biological target: JMJD8
Experiment: pooled miR-30 sensor sort-seq; sequence = guide strand
Conditions: shRNA

Going from TAGCATGCCACCAGCGGTCGGG to TATACATAGTTTATGTTCCTGG, the sensor-assay potency score (higher = more potent) rises from -0.51 to -0.256.

Going from TACAGCACCTCACCAGCCCGGA to TACTGCTGCACGAACTCCGCGT, the sensor-assay potency score (higher = more potent) rises from -0.942 to -0.255.

Going from TAGATCACTTCTGAGTACCCGG to TACGACCGTAGATCACTTCTGA, the sensor-assay potency score (higher = more potent) rises from -0.223 to 0.324.

Compared with TTTGTGGTAGGAGTAGGTGTTG, TATCTGTGTAATAAAATCCGTG is higher in sensor-assay potency score (higher = more potent): -1.04 for the first, -0.911 for the second.

Going from TTATTGACGCATTCATCTCTGA to TAGGAGTAGGTGTTGGCGGTGC, the sensor-assay potency score (higher = more potent) rises from -0.0992 to 0.392.

First: TTGTGGTAGGAGTAGGTGTTGG
Second: TTGAGCGTAGCATGCCACCAGC
The sensor-assay potency score (higher = more potent) of the first is lower: -1.22 for the first, -0.983 for the second.

Biological target: JOSD1
Experiment: as above
Conditions: shRNA

Compared with TTTAGAAACTTCCTGAGCTCGC, TTTCCCAGCATGCTCTTCTTGT is lower in sensor-assay potency score (higher = more potent): 0.218 for the first, -0.498 for the second.

Going from TTGTGAGGTGTCACCATGGTGT to ATCTCTTGCAGCGTATCCCGGG, the sensor-assay potency score (higher = more potent) rises from -0.922 to -0.409.

For TACCTCTTCTGGTACCACCAGC, the sensor-assay potency score (higher = more potent) was -0.788.
